Shiga toxin inh: inhibitors of Shiga toxin in Vero cells; AID 2315; inhibition, % at 38.7 µM; 290,000 compounds, 9.2% hits; Vero cells, Shiga toxin protein synthesis inhibition reporter; in the data active = inhibition mostly above about 28%, no sharp cut-off; inactive = mostly below about 43%; note: 0% is about no effect
CHX counter: counter-screen hit for Shiga toxin inhibitors, cycloheximide | max response, % | cell reporter, cycloheximide protein synthesis inhibition counterscreen | 300,000 compounds, 12% hits; in the data active = max response mostly above about 13%, no sharp cut-off; inactive = mostly below about 14%; note: read at 38.3 µM for the half of the compounds with a filed dose; 0% is about no effect
Pf growth 96h: P. falciparum growth inhibition at 96 hour, primary screen for plastid delayed-death inhibitors. P. falciparum luciferase reporter growth, 96 h. Potency, µM (series often up to 28.7 µM), for inactives: top-dose activity change, negative = inhibition, hits mostly inhibitors. 320,000 compounds, 6.9% hits; note: potency is the fitted concentration of half-maximal effect; % is set by controls: 0 for no effect and ±100 for the full control effect
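Parasite growth measured via integrated firefly luciferase reporter in P. falciparum. Infected erythrocytes at 2% hematocrit, 0.05% parasitemia final were treated 96 hours at 37 C under 5% CO2, and luminescence was read.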
HCMV antiviral: human cytomegalovirus inhibition; HFF cells, HCMV-luciferase reporter, 72 h; stronger effect = lower value; activity change, negative = inhibition, % at 57.5 µM; 410,000 compounds, 4.5% hits; AID 1259415; in the data active = activity change below about -60%; inconclusive = no clear call, values can overlap the other calls; inactive = above about -39%; note: % is set by controls: 0 for no effect and ±100 for the full control effect
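Steps: HFFs plated, 16 h 37C; compounds added; HCMV-luciferase added to MOI 1 PFU/cell; 72 h 37C; OneGlo reagent, 5 min room temperature; luminescence read, normalized to controls.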
Pf growth 48h: P. falciparum growth inhibition at 48 hours (one generation); P. falciparum luciferase growth in erythrocytes, 48 h; Potency, µM (top dose mostly 28.7 µM), for the others: at the top dose activity change, negative = inhibition, usual class: inhibitors; 310,000 compounds, 5.9% hits; AID 504832; note: potency is the fitted concentration of half-maximal effect; % is set by controls: 0 for no effect and ±100 for the full control effect
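First compound was added to culture medium, then infected red cells at 0.1% parasitemia and 2% hematocrit (final). After incubation at 37 C under 5% CO2, luciferase detection reagent was dispensed and light output recorded.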
Active calls of the source: *; ? = inconclusive; / = not tested or not shown; ! = a repeat was not active; [ ] = another dose, or the depositor's remark. The list is not random: actives were taken first. Their share in the collection is about 20%. Unless noted, calls come from the whole dose curve; as a rule, active = well fitted inhibition curve with a large enough effect; inconclusive = small, poorly fitted or top-dose-only effect, or another doubt; inactive = no such curve, though single readings can be large or run the other way.

SMILES | Shiga toxin inh | CHX counter | Pf growth 96h | HCMV antiviral | Pf growth 48h
CN(C)C=NC(=O)c1cc(C(=O)c2ccc(F)cc2)c[nH]1 | -2 | -2 | 28% | -6 | 3%
CCNC(=O)C(=O)NCC(c1cccs1)S(=O)(=O)c1ccc(C)cc1 (configuration not stated) | 18 | -6 | 4.1µM* | 0 | 22%
O=C(C(=O)N1CCC(c2ccccc2)CC1)c1ccc(F)c(F)c1 | / | / | / | -62* | /
COC(=O)CCSCC(=O)Nc1ccc(C)c(S(=O)(=O)N2CCCCC2)c1 | 12 | -2 | 4% | -15 | -26%
O=C1c2ccccc2C(=O)N1c1ccccc1 | / | / | / | 6 | /
O=C(C1CC(=O)N(c2ccc3c(c2)OCCO3)C1)N1CCN(c2ccccc2)CC1 (configuration not stated) | 35 | 17 | 20% | -70* | 72%
CCOC(=O)N1CCN(S(=O)(=O)N2CCCC(C(=O)NCc3ccccc3Cl)C2)CC1 (configuration not stated) | -9 | -6 | 12µM* | 19 | 6%
COc1ccc(/C=c2/sc3nc(-c4ccccc4)c(-c4ccccc4)n3c2=O)cc1 | -11 | 0 | 9% | -6 | 3%
CCc1ccc(C2c3c(oc4ccc(F)cc4c3=O)C(=O)N2c2nc(C)c(C(=O)OC)s2)cc1 (configuration not stated) | / | / | / | -5 | /
CN1CCN(C(=O)CNC(=O)c2cccs2)CC1 | / | / | / | 29 | /
COc1ccc(C(=O)O)cc1S(=O)(=O)NC(C)C12CC3CC(CC(C3)C1)C2 (configuration not stated) | / | / | -8% | 0 | ?
CC1CCN(CCCNC(=O)c2cn(C)c3ccc(S(=O)(=O)N4CCCC4)cc3c2=O)CC1 | 7 | 4 | 6% | -108* | 12%
Fc1ccc2[nH]c3c(N4CCc5ccccc5C4)ncnc3c2c1 | -12 | 7 | 1.9µM* | -40 | 2.9µM*
Cc1ccccc1/C=N/NC(=O)Cc1ccc(Cl)cc1 | 3 | -2 | ? | -14 | ?
COc1ccccc1OCCNS(=O)(=O)c1ccc2oc3ccccc3c2c1 | 1 | -1 | 10µM* | -25 | -18%
COc1ccc(Nc2nnc(SCC(=O)NC(=O)Nc3ccc4c(c3)OCCO4)s2)cc1 | 41 | 15* | -15% | -22 | 8%
COc1ccc(-c2cn(-c3ccccc3)c(=S)[nH]2)cc1OC | 75* | 25* | -13% | -22 | 20%[0.00184 µM]
O=C(c1cccc(F)c1)N1CCCC(C(=O)N2CCN(c3ccccc3)CC2)C1 (configuration not stated) | -13 | -2 | 24% | 0 | 38%
CCOC(=O)c1c(NC(=O)CSc2nncs2)sc(C)c1-c1ccccc1 | -9 | 2 | ? | -64* | -7%
Cc1ccccc1NC(=O)CSc1nc(-c2ccc(F)cc2)nc2c1Cc1ccccc1O2 | / | / | / | 40 | /
CCCNC(=O)c1ccc(C)c(NC(=O)C2=C(C)OCCS2)c1 | -7 | -1 | 42% | -77* | -5%
Cc1ccc(C(=O)NCC(c2ccc(Cl)cc2)N2CCCCC2)cc1 (configuration not stated) | / | / | / | -5 | /
CCC(Sc1nnc(C)s1)C(=O)Nc1nccs1 (configuration not stated) | 3 | -1 | / | 14 | 13%
COC(=O)c1scc(C)c1NC(=O)Nc1ccccc1 | 24 | 1 | 30% | -99* | -4%
CC(=O)c1c(C)[nH]c(C(=O)OCc2ccc(F)cc2Cl)c1C | 28 | 52 | ? | -68* | 67%
SMILES | Shiga toxin inh | CHX counter | Pf growth 96h | HCMV antiviral | Pf growth 48h
CCOC(=O)N1CCN(C(=O)CSCC(=O)Nc2nc(-c3ccccc3)cs2)CC1 | 30* | -2 | 67% | / | -13%
COc1ccc(C2SCCN2C(=S)Nc2ccc(Cl)cc2)cc1 (configuration not stated) | 24 | 29* | ? | -31 | ?
NS(=O)(=O)c1ccc2c(c1)oc(=O)c1cc(S(N)(=O)=O)ccc12 | 19 | 0 | 0% | -24 | -6%
C=CCn1c(=N)c(C(=O)NCCCOC)cc2c(=O)n3ccccc3nc21 | -9 | -3 | 18% | 35 | 11%
O=C(COc1ccc(Cl)c2cccnc12)N1CCOCC1 | / | / | 20% | 0 | 44%
CC(C1CC2CCC1C2)n1c(-c2cccs2)n[nH]c1=S (configuration not stated) | 9 | -2 | -23% | 7 | ?
CN(C)c1cc(O)c(C(=S)Nc2ccccc2)c(N(C)C)c1 | 41* | 22* | 2% | 40 | ?
Cc1ccccc1Nc1nc(N)c2ccccc2n1 | 52* | 21* | ? | 142 | -90%
Cc1ccc(CNC(=O)C(=O)NCC(c2cccnc2)N2CCN(c3ccccc3F)CC2)cc1 (configuration not stated) | / | / | / | -72* | /
N#Cc1ccc(/C=N/NC(=O)CCc2ccc(S(=O)(=O)N3CCOCC3)cc2)cc1 | 8 | -3 | 6.6µM* | -17 | ?
Cc1cc(NC(=O)c2ccc(C)o2)no1 | 53 | 23 | ? | 60 | 40%
Cc1ccccc1-n1c(C)cc(/C=N/NC(=O)c2ccncc2)c1C | 68* | 36* | ? | 21 | ?
CCc1cc2c(cc3c(=O)n(CC(=O)NC4CCCCC4)ncn32)s1 | / | / | / | -20 | /
O=C(CSc1ccccn1)Nc1ccc2c(c1)OCCO2 | 89* | 54* | 208% | 127 | 163%
O=C(N/N=C/c1c(O)n(C2CCCCC2)c(=S)[nH]c1=O)c1ccccc1 | 48* | 22 | 0% | 0 | 0%
Cc1cc2nccc(-c3ccc(Cl)cc3Cl)n2n1 | 2 | 2 | -2% | -70* | 15%
Cc1cccc(NC(=S)NNC(=O)CCn2cc(C)cn2)c1 | -19 | -3 | ? | 1 | 2%
Cc1ccc(CN2CCSc3ccc(C(=O)Nc4ccc(C)cc4)cc32)cc1 | / | / | / | 72 | /
CCOC(=O)[C@H]1[C@H]2COc3ccc(Cl)cc3[C@@H]2N2C(=O)CN(Cc3ccc(F)cc3)C(=O)[C@@]12C | / | / | ? | -3 | ?
CNC(=O)C[C@H]1C(=O)N(c2ccc(Br)cc2)C[C@@H]1CSC | / | / | / | -2 | /
CCCc1ccc(OC(C)C(=O)Nc2sc3c(c2C(=O)OC)CCCCC3)cc1 (configuration not stated) | / | / | / | -31 | /
COc1cccc(C(=O)Nc2cccc(-c3nc4ncccc4o3)c2C)c1 | -12 | -1 | 81% | -27 | 11%
CCCCOC(=O)c1ccc(NC(=S)NC(=O)c2c(Br)c(C)nn2C)cc1 | -12 | 3 | ? | -64* | -23%
CCOc1nc(-c2ccccc2)ncc1Oc1ccccc1 | / | / | / | 84 | /
Cc1ccc(-c2nc(CSc3nncn4c3cc3occc34)c(C)o2)cc1 | / | / | / | -5 | /
Nc1nc2ccccc2n1CCOc1ccc(F)cc1 | -8 | -1 | 15µM* | 5 | 8.3µM*
COc1ccc(C2c3[nH]c4ccc(OC)cc4c3CCN2C(=O)Nc2ccccc2)cc1 (configuration not stated) | / | / | / | -89* | /
CC1=C(C(=O)Nc2cccc(C(F)(F)F)c2)C(c2ccccn2)n2ncnc2N1 (configuration not stated) | / | / | / | 19 | /
